Bioassay records from PubChem BioAssay.
In the library only some 21% were active in any assay of this set; here they are far more common.
Shiga inhibitor = A qHTS for Small Molecule Inhibitors of Shiga Toxin. Vero cells, Shiga toxin protein synthesis inhibition reporter. inhibition, % at 38.7 µM. 290,000 tested, 9.2% active; in the data active = inhibition mostly above about 28%, no sharp cut-off; inactive = mostly below about 43%; also: 0% is about no effect
Pf growth 48h = Primary qHTS for delayed death inhibitors of the malarial parasite plastid, 48 hour incubation | Potency, µM (top dose mostly 28.7 µM), for the others: top-dose activity change, negative = inhibition, hits mostly inhibitors | AID 504832, 2011 | 310,000 tested, 5.9% active | P. falciparum luciferase growth in erythrocytes, 48 h; also: potency is read from the fitted curve at half-maximal effect; % is scaled to controls: 0 for no effect and ±100 for the full control effect
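Read-out is firefly luciferase luminescence from an integrated reporter in P. falciparum, so falling signal marks reduced parasite growth. Infected erythrocytes were at 2% hematocrit and 0.1% parasitemia (final) in Albumax-supplemented RPMI 1640.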
Pf growth 96h = Primary qHTS for delayed death inhibitors of the malarial parasite plastid, 96 hour incubation | P. falciparum luciferase reporter growth, 96 h | Potency, µM (series often up to 28.7 µM), for the others: top-dose activity change, negative = inhibition, hits mostly inhibitors | 320,000 tested, 6.9% active; also: potency is read from the fitted curve at half-maximal effect; % is scaled to controls: 0 for no effect and ±100 for the full control effect
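Two-generation exposure (96 h) targets delayed-death phenotype. Reporter parasites carrying integrated firefly luciferase, in red cells at 2% hematocrit and 0.05% parasitemia final, kept at 37 C, 5% CO2; luminescence loss indicates inhibition.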
NS1 inh = qHTS Assay for Inhibitors of Influenza NS1 Protein Function. Potency, µM (series often up to 46.1 µM), for inactives: at the top dose activity, positive = more growth. 270,000 tested, 0.4% active; calls by dose curve; also: potency is read from the fitted curve at half-maximal effect; actives are rising curves; nearly all actives have a fitted effect of over 50% in size
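A cell-based growth assay was used: compounds that relieve NS1-induced slow growth of budding yeast raise OD600. Assay medium was yeast nitrogen base with ammonium sulphate and -URA supplement, pH 6.0, with 2% galactose.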
CHX counter = Cycloheximide Counterscreen for Small Molecule Inhibitors of Shiga Toxin; 300,000 tested, 12% active; cell reporter, cycloheximide protein synthesis inhibition counterscreen; max response, %; in the data active = max response mostly above about 13%, no sharp cut-off; inactive = mostly below about 14%; also: read at 38.3 µM for the half of the compounds with a filed dose; 0% is about no effect
* hit, by the source's call; [ ] = remark or other dose. Unless noted, calls follow the shape of the dose curve; as a rule, active = well fitted inhibition curve with a large enough effect; inconclusive = small, poorly fitted or top-dose-only effect, or another doubt; inactive = no such curve, though single readings can be large or run the other way.

`CCn1ncc(Cl)c1C(=O)NC(=S)Nc1ccccc1Br` gave Shiga inhibitor 21, Pf growth 48h -9%, Pf growth 96h inconclusive, NS1 inh -42% and CHX counter 33*.
`CC(C)c1nc(NCC2CCCO2)c(C#N)c2c1COC(C)(C)C2` (stereo unspecified) gave Shiga inhibitor 24, Pf growth 48h 13µM*, Pf growth 96h 0%, NS1 inh -15% and CHX counter 6.
`CCC(=O)C1=C(c2ccc(OC)c(OC)c2)N(C(=O)CC)n2c(CC)nnc2S1` gave Shiga inhibitor -7 and CHX counter 5.
O=C(Nc1ncccn1)c1cc(-c2cccc(Br)c2)nc2ccccc12 was read as Shiga inhibitor 14, Pf growth 48h inconclusive, Pf growth 96h 1.7µM*, NS1 inh -6% and CHX counter -1.
For O=C(O)c1ccc(N=c2oc3cc(O)ccc3cc2C(=O)NCc2ccccc2)cc1 the results were Shiga inhibitor 4, Pf growth 48h -28%, Pf growth 96h inconclusive and CHX counter 7.
Screening CCSc1c(C(=O)NC)ccc2c1C(=O)c1ccccc1C2=O returned Shiga inhibitor -15, Pf growth 48h -9%, Pf growth 96h 15µM*, NS1 inh -32% and CHX counter -2.
CCOC(=O)CSc1nnc(CNC(=O)c2ccc(S(=O)(=O)N3CCCCC3)cc2)n1C was read as Shiga inhibitor -7, Pf growth 48h -5%, Pf growth 96h 33%, NS1 inh -13% and CHX counter 1.
For CCN(CC)CCNC(=O)CCCNC(=O)Cn1cnc2sc(C)c(C)c2c1=O the results were Shiga inhibitor 4, Pf growth 48h 14%, NS1 inh -6% and CHX counter -3.
CCc1ccc2oc(C(=O)NCCc3ccc(S(N)(=O)=O)cc3)cc(=O)c2c1 was read as Shiga inhibitor -9, Pf growth 96h inconclusive, NS1 inh -1% and CHX counter -3.
For CC(=O)Nc1cccc(-c2csc(Nc3ncccn3)n2)c1 the results were Shiga inhibitor 91*, Pf growth 48h 252%, Pf growth 96h 24%, NS1 inh 8% and CHX counter 43*.
CC1=C(C(=O)Nc2ccccc2)C(c2ccco2)C(C#N)=C(SCC(=O)OC(C)C)N1 (stereo unspecified) was read as Shiga inhibitor 9, Pf growth 48h 2.3µM*, Pf growth 96h 7.4µM*, NS1 inh 10% and CHX counter -2.
For Cc1ccc(Nc2ccc(C(=O)NCCc3ccccc3)cn2)cc1 the results were Shiga inhibitor 15, Pf growth 48h inconclusive, Pf growth 96h inconclusive, NS1 inh 5% and CHX counter 12*.
CC(Oc1ccc2c(c1)c1ccnc3c4ccccc4c(=O)n2c13)C(=O)NCCN1CCOCC1 (stereo unspecified) was read as Shiga inhibitor -11, Pf growth 48h 4.7µM*, Pf growth 96h 4.1µM*, NS1 inh 12% and CHX counter -4.
CCOC(=O)C1CCN(C(=O)Cn2cnc3sc(C)c(S(=O)(=O)N4CCC(C)CC4)c3c2=O)CC1 was read as Shiga inhibitor 8, Pf growth 48h 4.1µM*, Pf growth 96h 11%, NS1 inh 5% and CHX counter -1.
`O=C(NCCc1ccc(Cl)cc1)c1cnc2n(c1=O)CCS2` gave Shiga inhibitor active, Pf growth 48h 17%, Pf growth 96h 4%, NS1 inh -33% and CHX counter 41*.
Screening CC1=CC(=O)C2=C(C)CC(O)C3C(C)C(=O)OC3C12 (stereo unspecified) returned Shiga inhibitor -16, Pf growth 48h -3%, Pf growth 96h 13µM*, NS1 inh 4% and CHX counter -2.
`Oc1ccc(Br)cc1-c1cc(-c2ccccc2)n[nH]1` gave Shiga inhibitor 16, Pf growth 48h 5.2µM*, Pf growth 96h 3.3µM*, NS1 inh -17% and CHX counter 16*.
O=[N+]([O-])c1ccc(-[n+]2c(-c3ccccc3)cc(-c3ccccc3)cc2-c2ccccc2)cc1 was read as Pf growth 48h inconclusive, Pf growth 96h 0%, NS1 inh -6% and CHX counter -3.
`CCc1ccc(C(C(=O)NC2CCCCC2)N(C(=O)c2ccccn2)c2cccnc2)cc1` (stereo unspecified) gave Shiga inhibitor -19, Pf growth 48h -7%, Pf growth 96h -26%, NS1 inh 2% and CHX counter -2.
`Cc1csc(NC(=O)C2CC(=O)N(c3ccc4c(c3)OCCO4)C2)n1` (stereo unspecified) gave Pf growth 48h -2% and Pf growth 96h inconclusive.
For CN(C(=O)COc1ncnc2sccc12)c1ccccc1 the results were Shiga inhibitor -5, Pf growth 48h 3%, Pf growth 96h 13% and CHX counter 0.
O=C1CCC([N+](=O)[O-])C(c2ccccc2F)N1 (stereo unspecified) was read as Shiga inhibitor -6, Pf growth 48h 16%, Pf growth 96h 6%, NS1 inh -1% and CHX counter -3.
For CC(C(=O)NCc1ccco1)n1cc(C(=O)c2ccco2)c2ccccc21 (stereo unspecified) the results were Shiga inhibitor -3, Pf growth 48h inconclusive, Pf growth 96h -22%, NS1 inh 0% and CHX counter 15*.
O=C(CCN1CCOCC1)NCC(=O)Nc1ccc(Br)cc1C(=O)c1ccccc1 was read as Shiga inhibitor -17, Pf growth 48h 11%, Pf growth 96h 13µM*, NS1 inh -1% and CHX counter -1.
For Cc1ccc(S(=O)(=O)N2CCCCC2)cc1NC(=O)CNc1ccccc1N1CCCC1=O the results were Pf growth 48h 13µM* and Pf growth 96h inconclusive.
`Cc1ccc(C(c2nnnn2Cc2ccccc2)N2CC=C(c3ccc(F)cc3)CC2)cc1` (stereo unspecified) gave Shiga inhibitor 12, Pf growth 48h inconclusive, Pf growth 96h 35%, NS1 inh -9% and CHX counter 1.
For N#C/C(=C\c1ccc(O)cc1)C(=O)NCc1ccccc1 the results were Shiga inhibitor -5, Pf growth 48h 10%, Pf growth 96h 3%, NS1 inh -4% and CHX counter 2.
CCOCCCNCc1cc(Br)ccc1OCc1ccccc1 was read as Shiga inhibitor 6, Pf growth 48h 10µM*, Pf growth 96h inconclusive, NS1 inh -10% and CHX counter -4.
For CN1CC(=O)N(CC(=O)Nc2ccc(N3CCOCC3)cc2)C1=O the results were Pf growth 48h 12% and Pf growth 96h 13%.
For CCOC(=O)c1cn2nc(Oc3ccccc3)ccc2n1 the results were Shiga inhibitor 93*, Pf growth 48h 111%, Pf growth 96h 128%, NS1 inh -8% and CHX counter 71*.
For Cc1ccc(S(=O)(=O)/N=c2\sccn2C)cc1 the results were Shiga inhibitor -14, Pf growth 48h 11%, Pf growth 96h 135%, NS1 inh 11% and CHX counter -4.
`CCOCCCn1c(N)c(C(=O)Nc2sc3c(c2C(=O)OC)CCCC3)c2nc3ccccc3nc21` gave Shiga inhibitor 12, Pf growth 48h 15µM*, Pf growth 96h inconclusive, NS1 inh inconclusive and CHX counter 2.
Cn1c(SCC(=O)Nc2nc3ccccc3s2)nnc1-c1ccccc1 was read as Shiga inhibitor -5, Pf growth 96h 13%, NS1 inh -2% and CHX counter -2.
